The text below walks through data of PubChem BioAssay (NCATS).

Records with an inconclusive call do not appear. Unmarked numbers belong to inactive results. Calls of active or inactive are those of the source. Calls follow the shape of the dose curve; as a rule, active = well fitted cell-killing curve with a large enough effect; inconclusive = small, poorly fitted or top-dose-only effect, or effect the other way; inactive = no such curve, though single readings can be large or run the other way.
Potency is read from the fitted curve at half-maximal effect.

This test is described as follows: Quantitative High-Throughput drug screen in 47 multiple myeloma cell lines against the NCATS MIPE library collection: KMS34_JCRB cell viability assay (AID 1918985). Also: nearly all actives have a fitted effect of over 40% in size.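 As to viability, percent of control: 100% = DMSO-only wells and 0% = media-only wells.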 The following applies: KMS34 myeloma viability, CellTiter-Glo ATP luminescence, 48 h; series mostly up to 45.8 µM; viability, percent of control: at the top concentration. An outline of the steps: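 qHTS format: cells plated (500/well), pin-dosed with MIPE 4.0 compounds, kept 48 h at 37 °C. Readout was CellTiter-Glo luminescence, median RLU.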
On the technique in general: ATP-based viability assays read luminescence as a measure of living cells.
As for `C=CCc1cc(OC)c(O)c(C(=O)NCCO)c1`, the “viability, percent of control” value was 110%. The same measure, in the same setting: the value for `Nc1cc(C(Cl)=C(Cl)Cl)c(S(N)(=O)=O)cc1S(N)(=O)=O` was 111%; that for `COc1cc(OC)c(C(=O)CCCN2CCCC2)c(OC)c1` was 92.7%. On the same count and under the same terms, the value for `CN1C(C(=O)Nc2ccccn2)=C(O)c2sccc2S1(=O)=O` was 137%; that for `CCN(CCO)CCCC(C)Nc1ccnc2cc(Cl)ccc12` (stereo not drawn) was 89.2%. On the same count and under the same terms, the value for `C[C@@H](N)C1CCC(C(=O)Nc2ccncc2)CC1` (stereo partly drawn) was 102%; that for `Cc1ccc(C)c(OCCCC(C)(C)C(=O)O)c1` was 116%; that for `Cc1cccc(-c2[nH]ncc2-c2ccc3ncccc3n2)n1` was 93.1%. With `COc1cc(Nc2c(C#N)cnc3cc(OCCCN4CCN(C)CC4)c(OC)cc23)c(Cl)cc1Cl`, the Potency was 16600 nM (active).

For the compound `CCN(CC)C(=S)SSC(=S)N(CC)CC`, the Potency is 23.5 nM (active). For `CCOc1cc(CC(=O)N[C@@H](CC(C)C)c2ccccc2N2CCCCC2)ccc1C(=O)O`, the “viability, percent of control” value was 101%.

In the case of `CC(=O)N1CCN(c2ccc(OC[C@H]3CO[C@](Cn4ccnc4)(c4ccc(Cl)cc4Cl)O3)cc2)CC1`, the Potency was 13200 nM (active). The same measure, in the same setting: next, `CCCOc1ccc2nc(NC(=O)OC)[nH]c2c1`: 5.9 nM (active). Regarding `COc1ccc2cc([C@H](C)C(=O)O)ccc2c1`, the “viability, percent of control” value is 93%. Same read-out and setting: next, `CC(=O)NC[C@H]1CN(c2ccc(N3CCOCC3)c(F)c2)C(=O)O1`: 125%; `CS(=O)(=O)OCCCCOS(C)(=O)=O`: 77.8%; `CN(c1nccc(=O)[nH]1)C1CCN(c2nc3ccccc3n2Cc2ccc(F)cc2)CC1`: 104%.

In the case of `CC(C)C[C@H](NC(=O)[C@H](Cc1ccccc1)NC(=O)c1cnccn1)B(O)O`, the Potency is 8.3 nM (active).
